Source: the supplement of paper PMC4022240
± gives the standard deviation.

T1: HaloTag-ATRX ADD domain (163-292)
T1 chain: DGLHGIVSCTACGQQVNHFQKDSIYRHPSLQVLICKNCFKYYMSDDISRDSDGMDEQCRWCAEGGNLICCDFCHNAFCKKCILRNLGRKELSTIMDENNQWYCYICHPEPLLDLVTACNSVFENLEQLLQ


Molecular target: T1, HaloTag-ATRX ADD domain (163-292)
Experiment: peptide microarray binding signal (635 nm), min-max normalized on array (fraction of array maximum); higher = stronger binding
Conditions: peptide region: Unmod H2B variant; binder concentration: 50 nM
In short: (§1)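 Triplicate spots of histone 13-mer peptide–cellulose conjugates with a Cy3 tracer were printed on nitrocellulose and probed for 1 h at 4°C with biotin-labelled HaloTag reader fusions (10 nM to 1 μM) plus streptavidin-Alexa Fluor 647 or rabbit histone antibodies (1:10,000 to 1:2,000) plus anti-rabbit Alexa 647. An Axon GenePix 4000B read the 635 nm channel. Binding signal is the spot-triplicate mean intensity after min-max scaling within each library.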

| Binder | peptide microarray binding signal |
| --- | --- |
| APKKGSKKAITKA [Unmod H2B variant A P K K G S K K A I T K A] | 0.00592 ± 0.00021 |
| KRTRKESYSIYIY [Unmod H2B variant K R T R K E S Y S I Y I Y] | 0.015 ± 0.0008 |
| PEPSKSAPAPKKG [Unmod H2B variant P E P S K S A P A P K K G] | 0.00618 ± 0.00016 |
| KTQKKEGKKRKRT [Unmod H2B variant K T Q K K E G K K R K R T] | 0.0089 ± 0.00018 |
| EGKKRKRTRKESY [Unmod H2B variant E G K K R K R T R K E S Y] | 0.00661 ± 0.00023 |
| PEPVKSAPVPKKG [Unmod H2B variant P E P V K S A P V P K K G] | 0.007868 ± 4.2e-05 |
| PEPAKSAPAPKKG [Unmod H2B variant P E P A K S A P A P K K G] | 0.00404 ± 8.4e-05 |
| VHPDTGISSKAMG [Unmod H2B variant V H P D T G I S S K A M G] | 0.009373 ± 4.6e-05 |
| KVLKQVHPDTGIS [Unmod H2B variant K V L K Q V H P D T G I S] | 0.00552 ± 0.00019 |
| DGKKRKRSRKESY [Unmod H2B variant D G K K R K R S R K E S Y] | 0.00834 ± 0.00013 |

Same assay, conditions: peptide region: Unmod H2B variant; binder concentration: 500 nM

| Binder | peptide microarray binding signal |
| --- | --- |
| APKKGSKKAITKA [Unmod H2B variant A P K K G S K K A I T K A] | 0.00971 ± 0.00064 |
| KRTRKESYSIYIY [Unmod H2B variant K R T R K E S Y S I Y I Y] | 0.0228 ± 0.0011 |
| PEPSKSAPAPKKG [Unmod H2B variant P E P S K S A P A P K K G] | 0.0115 ± 0.0012 |
| KTQKKEGKKRKRT [Unmod H2B variant K T Q K K E G K K R K R T] | 0.0148 ± 0.0025 |
| EGKKRKRTRKESY [Unmod H2B variant E G K K R K R T R K E S Y] | 0.0101 ± 0.00031 |
| PEPVKSAPVPKKG [Unmod H2B variant P E P V K S A P V P K K G] | 0.0166 ± 0.00043 |
| PEPAKSAPAPKKG [Unmod H2B variant P E P A K S A P A P K K G] | 0.00971 ± 0.00016 |
| VHPDTGISSKAMG [Unmod H2B variant V H P D T G I S S K A M G] | 0.0173 ± 0.0018 |
| KVLKQVHPDTGIS [Unmod H2B variant K V L K Q V H P D T G I S] | 0.00971 ± 0.0005 |
| DGKKRKRSRKESY [Unmod H2B variant D G K K R K R S R K E S Y] | 0.00714 ± 0.00021 |

molecular target: HaloTag-ING2 PHD (mouse Ing2 200-280); experiment: as above; conditions: peptide region: Unmod H2B variant; binder concentration: 10 nM
In short: as §1

| Binder | peptide microarray binding signal |
| --- | --- |
| APKKGSKKAITKA [Unmod H2B variant A P K K G S K K A I T K A] | 0.00239 ± 4.7e-05 |
| KRTRKESYSIYIY [Unmod H2B variant K R T R K E S Y S I Y I Y] | 0.00716 ± 0.00018 |
| PEPSKSAPAPKKG [Unmod H2B variant P E P S K S A P A P K K G] | 0.00406 ± 0.00015 |
| KTQKKEGKKRKRT [Unmod H2B variant K T Q K K E G K K R K R T] | 0.003163 ± 1.7e-05 |
| EGKKRKRTRKESY [Unmod H2B variant E G K K R K R T R K E S Y] | 0.00251 ± 0.00012 |
| PEPVKSAPVPKKG [Unmod H2B variant P E P V K S A P V P K K G] | 0.00889 ± 0.00055 |
| PEPAKSAPAPKKG [Unmod H2B variant P E P A K S A P A P K K G] | 0.00346 ± 6.5e-05 |
| VHPDTGISSKAMG [Unmod H2B variant V H P D T G I S S K A M G] | 0.0154 ± 0.0017 |
| KVLKQVHPDTGIS [Unmod H2B variant K V L K Q V H P D T G I S] | 0.00531 ± 0.00011 |
| DGKKRKRSRKESY [Unmod H2B variant D G K K R K R S R K E S Y] | 0.00221 ± 3.8e-05 |

same assay, conditions: peptide region: Unmod H2B variant; binder concentration: 100 nM

| Binder | peptide microarray binding signal |
| --- | --- |
| APKKGSKKAITKA [Unmod H2B variant A P K K G S K K A I T K A] | 0.00248 ± 6.3e-05 |
| KRTRKESYSIYIY [Unmod H2B variant K R T R K E S Y S I Y I Y] | 0.0159 ± 0.0033 |
| PEPSKSAPAPKKG [Unmod H2B variant P E P S K S A P A P K K G] | 0.0137 ± 0.0011 |
| KTQKKEGKKRKRT [Unmod H2B variant K T Q K K E G K K R K R T] | 0.00857 ± 0.0013 |
| EGKKRKRTRKESY [Unmod H2B variant E G K K R K R T R K E S Y] | 0.00326 ± 0.0001 |
| PEPVKSAPVPKKG [Unmod H2B variant P E P V K S A P V P K K G] | 0.0274 ± 0.0037 |
| PEPAKSAPAPKKG [Unmod H2B variant P E P A K S A P A P K K G] | 0.00369 ± 5.6e-05 |
| VHPDTGISSKAMG [Unmod H2B variant V H P D T G I S S K A M G] | 0.0346 ± 0.0034 |
| KVLKQVHPDTGIS [Unmod H2B variant K V L K Q V H P D T G I S] | 0.0101 ± 0.00011 |
| DGKKRKRSRKESY [Unmod H2B variant D G K K R K R S R K E S Y] | 0.00454 ± 0.00011 |

molecular target: anti-H3K4me3 antibody ab8580; experiment: as above; conditions: peptide region: Unmod H2B variant; binder concentration: 1:2,000 dilution
In short: as §1

| Binder | peptide microarray binding signal |
| --- | --- |
| APKKGSKKAITKA [Unmod H2B variant A P K K G S K K A I T K A] | 0.000264 ± 2.8e-06 |
| KRTRKESYSIYIY [Unmod H2B variant K R T R K E S Y S I Y I Y] | 0.000529 ± 1.4e-05 |
| PEPSKSAPAPKKG [Unmod H2B variant P E P S K S A P A P K K G] | 0.000963 ± 6.3e-05 |
| KTQKKEGKKRKRT [Unmod H2B variant K T Q K K E G K K R K R T] | 0.00068 ± 1.9e-05 |
| EGKKRKRTRKESY [Unmod H2B variant E G K K R K R T R K E S Y] | 0.000378 ± 3.9e-06 |
| PEPVKSAPVPKKG [Unmod H2B variant P E P V K S A P V P K K G] | 0.00279 ± 0.00019 |
| PEPAKSAPAPKKG [Unmod H2B variant P E P A K S A P A P K K G] | 0.000359 ± 3.7e-06 |
| VHPDTGISSKAMG [Unmod H2B variant V H P D T G I S S K A M G] | 0.00563 ± 0.0004 |
| KVLKQVHPDTGIS [Unmod H2B variant K V L K Q V H P D T G I S] | 0.000755 ± 1.8e-05 |
| DGKKRKRSRKESY [Unmod H2B variant D G K K R K R S R K E S Y] | 0.000623 ± 2e-05 |

same assay, conditions: peptide region: Unmod H2B variant; binder concentration: 1:10,000 dilution

| Binder | peptide microarray binding signal |
| --- | --- |
| APKKGSKKAITKA [Unmod H2B variant A P K K G S K K A I T K A] | 0.00114 ± 3e-05 |
| KRTRKESYSIYIY [Unmod H2B variant K R T R K E S Y S I Y I Y] | 0.0016 ± 5.3e-05 |
| PEPSKSAPAPKKG [Unmod H2B variant P E P S K S A P A P K K G] | 0.00126 ± 9.4e-05 |
| KTQKKEGKKRKRT [Unmod H2B variant K T Q K K E G K K R K R T] | 0.0012 ± 1.2e-05 |
| EGKKRKRTRKESY [Unmod H2B variant E G K K R K R T R K E S Y] | 0.000913 ± 1.6e-05 |
| PEPVKSAPVPKKG [Unmod H2B variant P E P V K S A P V P K K G] | 0.00251 ± 0.00026 |
| PEPAKSAPAPKKG [Unmod H2B variant P E P A K S A P A P K K G] | 0.00097 ± 2e-05 |
| VHPDTGISSKAMG [Unmod H2B variant V H P D T G I S S K A M G] | 0.00964 ± 0.0005 |
| KVLKQVHPDTGIS [Unmod H2B variant K V L K Q V H P D T G I S] | 0.001655 ± 1.6e-05 |
| DGKKRKRSRKESY [Unmod H2B variant D G K K R K R S R K E S Y] | 0.000628 ± 6.7e-06 |

molecular target: anti-H3K9me3 antibody ab8898; experiment: as above; conditions: peptide region: Unmod H2B variant; binder concentration: 1:2,000 dilution
In short: as §1

| Binder | peptide microarray binding signal |
| --- | --- |
| APKKGSKKAITKA [Unmod H2B variant A P K K G S K K A I T K A] | 0.000302 ± 3.1e-06 |
| KRTRKESYSIYIY [Unmod H2B variant K R T R K E S Y S I Y I Y] | 0.000468 ± 1.2e-05 |
| PEPSKSAPAPKKG [Unmod H2B variant P E P S K S A P A P K K G] | 0.000453 ± 7.5e-06 |
| KTQKKEGKKRKRT [Unmod H2B variant K T Q K K E G K K R K R T] | 0.000287 ± 5.9e-06 |
| EGKKRKRTRKESY [Unmod H2B variant E G K K R K R T R K E S Y] | 0.000302 ± 1.5e-05 |
| PEPVKSAPVPKKG [Unmod H2B variant P E P V K S A P V P K K G] | 0.000997 ± 6.3e-05 |
| PEPAKSAPAPKKG [Unmod H2B variant P E P A K S A P A P K K G] | 0.000408 |
| VHPDTGISSKAMG [Unmod H2B variant V H P D T G I S S K A M G] | 0.00272 ± 6.5e-05 |
| KVLKQVHPDTGIS [Unmod H2B variant K V L K Q V H P D T G I S] | 0.000483 ± 2.8e-05 |
| DGKKRKRSRKESY [Unmod H2B variant D G K K R K R S R K E S Y] | 0.000151 ± 1.6e-06 |

same assay, conditions: peptide region: Unmod H2B variant; binder concentration: 1:10,000 dilution

| Binder | peptide microarray binding signal |
| --- | --- |
| APKKGSKKAITKA [Unmod H2B variant A P K K G S K K A I T K A] | 0.000634 ± 1.2e-05 |
| KRTRKESYSIYIY [Unmod H2B variant K R T R K E S Y S I Y I Y] | 0.0011 ± 1.1e-05 |
| PEPSKSAPAPKKG [Unmod H2B variant P E P S K S A P A P K K G] | 0.000923 ± 9.6e-06 |
| KTQKKEGKKRKRT [Unmod H2B variant K T Q K K E G K K R K R T] | 0.000865 ± 9e-06 |
| EGKKRKRTRKESY [Unmod H2B variant E G K K R K R T R K E S Y] | 0.000404 ± 4.4e-06 |
| PEPVKSAPVPKKG [Unmod H2B variant P E P V K S A P V P K K G] | 0.00144 ± 5.1e-05 |
| PEPAKSAPAPKKG [Unmod H2B variant P E P A K S A P A P K K G] | 0.000346 ± 3.8e-06 |
| VHPDTGISSKAMG [Unmod H2B variant V H P D T G I S S K A M G] | 0.00283 ± 4.9e-05 |
| KVLKQVHPDTGIS [Unmod H2B variant K V L K Q V H P D T G I S] | 0.00346 ± 0.0011 |
| DGKKRKRSRKESY [Unmod H2B variant D G K K R K R S R K E S Y] | 0.000461 |
